# TSHR agonist – TSH receptor (human) agonism. P16473. HEK293-CNG-TSHR cells (CNG channel as cAMP sensor), membrane potential dye, cAMP. Potency, µM (highest dose often 57.1 µM), inactives show at the top dose activation, most hits filed as activators. 0.48% of 73,000 active; active means well fitted activation curve with a large enough effect in the main read-out, with a control signal flat, not every such curve was filed as active; inconclusive means small, poorly fitted or top-dose-only effect, or a change in a side signal; inactive means no such curve, though single readings can be large or run the other way; % of control where 0% means no effect;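 further: the control signal comes from parental cells without the receptor; potency means the concentration at half of the fitted maximal effect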
#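 HEK 293 cells stably expressing TSHR and a modified CNG channel, with CNG-only parental cells as counterscreen, were preloaded 60 min at room temperature with membrane potential dye containing 100 uM RO 20-1724. Compound exposure was 30 min, and depolarization was read as fluorescence at 590 nm.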
# TsaE inh – displaces an ADP probe from E. coli YjeE (TsaE); 0.05% of 71,000 active; Potency, µM; AID 605; P0AF67; purified YjeE enzyme, qHTS inhibition assay
#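 Fluorescence polarization of a BODIPY Texas Red–ADP probe (2 uM) bound to purified YjeE (10 uM) was read after 15 min room-temperature incubation with compounds. Loss of polarization marks inhibitors; ADP serves as titrated control.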
# BRCT inh green – blocks human BRCA1 BRCT binding to phosphopeptide, green readout; BRCA1 BRCT-phosphopeptide binding, green fluorescence polarization; 0.05% of 75,000 active; AID 875; Potency, µM (highest dose often 76.9 µM), inactives show at the top dose activity change, negative = inhibition, usual class: inhibitors; P38398;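 further: potency means the concentration at half of the fitted maximal effect; plate controls were peptide without protein for full effect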
# Target sequence (P38398 whole entry, looked up): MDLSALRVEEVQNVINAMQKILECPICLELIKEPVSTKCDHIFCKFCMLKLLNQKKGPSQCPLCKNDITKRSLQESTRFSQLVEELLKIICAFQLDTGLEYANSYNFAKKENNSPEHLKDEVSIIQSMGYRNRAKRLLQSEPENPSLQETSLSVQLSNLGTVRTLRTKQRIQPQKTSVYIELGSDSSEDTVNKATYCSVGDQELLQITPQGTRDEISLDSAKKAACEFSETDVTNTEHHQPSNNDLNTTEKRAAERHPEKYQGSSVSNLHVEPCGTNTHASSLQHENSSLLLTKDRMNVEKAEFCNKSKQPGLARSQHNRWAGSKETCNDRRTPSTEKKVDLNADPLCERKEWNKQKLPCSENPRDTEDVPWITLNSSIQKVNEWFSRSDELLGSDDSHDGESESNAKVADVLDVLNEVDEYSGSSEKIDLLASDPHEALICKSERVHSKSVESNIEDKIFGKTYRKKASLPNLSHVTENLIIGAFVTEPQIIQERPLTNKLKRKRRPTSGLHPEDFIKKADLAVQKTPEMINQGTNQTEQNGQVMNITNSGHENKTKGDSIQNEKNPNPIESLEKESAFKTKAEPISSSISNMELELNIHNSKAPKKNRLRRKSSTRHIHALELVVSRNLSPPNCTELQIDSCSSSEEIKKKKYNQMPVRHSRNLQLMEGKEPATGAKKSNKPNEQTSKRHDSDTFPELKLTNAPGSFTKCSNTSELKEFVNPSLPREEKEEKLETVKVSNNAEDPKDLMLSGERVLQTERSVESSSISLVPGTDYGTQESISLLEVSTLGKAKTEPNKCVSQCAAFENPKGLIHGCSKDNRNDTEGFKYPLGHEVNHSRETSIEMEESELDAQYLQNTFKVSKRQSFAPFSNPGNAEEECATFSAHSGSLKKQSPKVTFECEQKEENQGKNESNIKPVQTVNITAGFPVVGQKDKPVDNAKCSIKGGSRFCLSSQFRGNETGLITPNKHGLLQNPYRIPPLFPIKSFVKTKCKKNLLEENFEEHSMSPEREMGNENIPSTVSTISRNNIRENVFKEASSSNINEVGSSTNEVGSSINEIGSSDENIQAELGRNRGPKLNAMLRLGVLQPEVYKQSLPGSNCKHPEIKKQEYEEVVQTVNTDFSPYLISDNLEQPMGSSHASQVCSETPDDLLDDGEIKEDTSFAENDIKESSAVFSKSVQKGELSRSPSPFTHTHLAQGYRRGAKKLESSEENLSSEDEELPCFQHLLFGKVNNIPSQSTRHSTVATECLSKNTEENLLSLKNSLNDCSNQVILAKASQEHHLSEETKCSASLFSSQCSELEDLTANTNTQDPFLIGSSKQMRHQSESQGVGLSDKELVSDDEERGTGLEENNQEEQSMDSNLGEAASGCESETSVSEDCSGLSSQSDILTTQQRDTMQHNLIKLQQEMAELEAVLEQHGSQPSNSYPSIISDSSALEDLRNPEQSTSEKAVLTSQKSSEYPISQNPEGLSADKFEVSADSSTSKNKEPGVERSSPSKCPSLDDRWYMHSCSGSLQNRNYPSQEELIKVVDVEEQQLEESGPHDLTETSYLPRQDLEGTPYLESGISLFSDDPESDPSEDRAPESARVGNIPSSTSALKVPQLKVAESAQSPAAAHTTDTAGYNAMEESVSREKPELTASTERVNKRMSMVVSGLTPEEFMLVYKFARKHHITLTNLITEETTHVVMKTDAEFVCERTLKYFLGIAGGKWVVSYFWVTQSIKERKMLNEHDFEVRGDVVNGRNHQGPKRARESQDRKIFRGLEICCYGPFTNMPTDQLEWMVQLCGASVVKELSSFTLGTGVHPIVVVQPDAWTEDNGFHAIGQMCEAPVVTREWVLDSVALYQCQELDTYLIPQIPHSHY
#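 Compounds were incubated for 12 min at room temperature with a complex of 100 nM fluorescein-tagged pBACH1 decapeptide and 250 nM His-tagged BRCT protein. Buffer was phosphate pH 7.3 with EDTA, DTT and Tween 20. Disruption of binding lowers the polarization signal.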
# Pol III holo inh – inhibitors of bacterial DNA polymerase III holoenzyme; 0.25% of 71,000 active; Potency, µM (top dose mostly 57.1 µM), without a hit: top-dose activity change, negative = inhibition; reconstituted DNA polymerase III holoenzyme replication, biochemical; further: potency means the concentration at half of the fitted maximal effect; on the % scale 0 is the no-effect control and ±100 the full control effect
#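 Reconstituted *E. coli* holoenzyme (0.35 nM Pol III, 1 nM beta, 154 nM SSB, 2 nM primase) was preincubated with compound for 15 min at RT. Synthesis on 1.4 nM ssM13Gori ran 35 min, then was stopped with PicoGreen/EDTA and read as dsDNA fluorescence.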
# HEK293 cAMP ctrl – counter-screen for TSHR agonists: cAMP increase in parental HEK293. AID 938. Potency, µM (top dose mostly 57.1 µM), for the others: top-dose activation, usual class: activators. parental HEK293 CNG cAMP sensor, membrane potential fluorescence. 2.5% of 73,000 active; further: potency means the concentration at half of the fitted maximal effect; % of control where 0% means no effect; nearly all actives have a fitted effect of over 55% in size
#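 Parental HEK 293 cells stably expressing a modified CNG channel (no TSHR) report cAMP rise as membrane depolarization. Membrane potential dye with 100 uM RO 20-1724 was loaded for 60 min at room temperature, then compound added for 30 min; fluorescence read at 590 nm.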
# BRCT inh red – disrupts BRCA1 BRCT binding to phosphoprotein, red fluorophore readout; P38398; BRCT-phosphopeptide binding, red fluorescence polarization; Potency, µM (doses to about 76.9 µM), for inactives: at the top dose activity change, negative = inhibition, usual class: inhibitors; 0.03% of 75,000 active; AID 892; further: on the % scale 0 is the no-effect control and ±100 the full control effect
#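 Fluorescence polarization: 100 nM His-tagged BRCA1 BRCT with 100 nM TAMRA-labelled phospho-BACH1 decapeptide, phosphate buffer pH 7.3 with 150 mM NaCl, DTT, 0.01% Tween 20; 12 min RT. Binding inhibition seen as FP decrease.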
# Starred values were filed as active, the others as inactive; i = inactive; ? = inconclusive; . = no result shown; ! = a repeat was not active; [ ] = remark or other dose. Most compounds without a hit are left out; they make up all but 3.2% or so of the library. Unless noted, the call rests on the fitted dose curve; in most records, active means well fitted curve in the direction sought with a large enough effect; inconclusive means small, poorly fitted or top-dose-only effect, or another doubt; inactive means no such curve, though single readings can be large; an effect the other way counts as inactive or inconclusive.
SMILES,TSHR agonist,TsaE inh,BRCT inh green,Pol III holo inh,HEK293 cAMP ctrl,BRCT inh red
CC1(C)Cc2ccccc2-c2nnc(SCc3ccc(C#N)cc3)n21,?,i,2%,2%,25µM*,0%
O=C(c1cc(C(F)(F)F)cc(C(F)(F)F)c1)N1CCC2(CC1)CCN(c1ccncc1)CC2,?,i,-2%,-8%,3.2µM*,-1%
Cc1ccc(Nc2nc(N3CCOCC3)c3ccccc3n2)cc1,16%,i,0%,-3%,15%,2%
COC(=O)[C@@]1(Cc2ccccc2)[C@H]2c3cc(C(=O)N4CCCC4)n(Cc4cccc5ccccc45)c3C[C@H]2CN1C(=O)c1ccccc1,?,i,2%,5%,1.6µM*,-1%
COC(=O)[C@@H]1[C@@H]2C[C@H]3c4[nH]c5cc(OC)ccc5c4CCN3C[C@@H]2C[C@H](OC(=O)/C=C\c2cc(OC)c(OC)c(OC)c2)[C@H]1OC,-21%[25.6 µM],i,4%[34.4 µM],5%[25.6 µM],-19%[25.6 µM],-5%[34.4 µM]
N#CCCn1c(=O)c(CCc2ccccc2)nc2cnc(OCc3ccccc3)nc21,?,i,6%,2%,4µM*,-1%
O=C(c1cccc(F)c1)N1CCC2(CCCN(c3ccncc3)C2)CC1,?,i,-3%,-10%,?,0%
COc1ccc(N(C(=O)c2ccco2)S(=O)(=O)c2cc(OC)ccc2OC)cc1,?,i,-1%,0%,16µM*,0%
N#CCSc1nnc(Cc2cccc3ccccc23)n1C1CCCCC1,?,i,2%,-2%,16µM*,2%
COC(=O)N1CCC2(CCN(C(=O)NC(C)C)CC2)CC1,16%,i,0%,8%,12%,1%
CCc1c2c(nc3ccc(OC)cc13)COC2,25%,i,1%,-6%,11%,-2%
CCC(C)(C)n1nnnc1C(C(C)C)N1CCSCC1 (configuration not stated),?,i,0%,0%,6.3µM*,-1%
COc1ccc(C)cc1Cn1c(S(C)(=O)=O)nc2ccccc21,?,i,1%,1%,?,1%
Cc1cccc2cc(C#N)c(SCC(=O)N3CCC(C)CC3)nc12,?,i,4%,-11%,25µM*,-1%
CN(C)CCOc1nc(-c2ccccc2)nc2c1oc1ccccc12,?,i,3%,25µM*,-63%,0%
CCc1ccccc1OC[C@@H](O)CN[C@H]1CCCc2ccccc21,?,i,0%,-2%,40µM*,-1%
CC1=C2[C@@H]([C@H](C)CC[C@H]2/C=C(\C)C(=O)O)[C@H](O)C1,-5%,i,0%,6%,-12%,1%
CCOC(=O)c1cccc(NC(=O)CSc2nnc(-c3ccoc3C)n2CC)c1,17%,i,-2%,-3%,29%,0%
Cc1cnc(CNc2ccnc(-c3ccoc3)n2)cn1,2%,i,1%,-5%,26%,0%
COC(=O)C1(Cc2ccccc2)C2c3cc(C(=O)N4CCCC4)n(Cc4ccc(OC(F)(F)F)cc4)c3CC2CN1C(=O)c1ccccc1 (configuration not stated),?,i,-1%,-22%,1.3µM*,0%
COC(=O)c1cc2c(C)nn(-c3ccccc3)c2s1,16%,i,1%,-5%,30%,-2%
C=CC[C@@H](C(=O)O)c1ccccc1,-2%[11.4 µM],i,0%[15.4 µM],-2%[11.4 µM],7%[11.4 µM],-3%[15.4 µM]
COC(=O)[C@@]1(Cc2ccc(F)cc2)[C@H]2c3cc(C(=O)N4CCCC4)n(Cc4cc(C)n(C)n4)c3C[C@H]2CN1C(=O)c1ccccc1,?,i,0%,5%,16µM*,-1%
O=C(NCc1ccco1)C1CCCN(S(=O)(=O)c2ccc(-n3cnnn3)cc2)C1 (configuration not stated),?,i,-1%,-7%,20µM*,0%
CC1CCN(c2nc(-c3ccncc3)nc3ccccc23)CC1,?,i,4%,2%,?,-1%
SMILES,TSHR agonist,TsaE inh,BRCT inh green,Pol III holo inh,HEK293 cAMP ctrl,BRCT inh red
CC(C)Cc1nc2oc3c(N4CCN(CCO)CC4)ncnc3c2c2c1CCCC2,?,i,5%,1%,16µM*,-1%
NCCC[C@H](N)CC(=O)N[C@H]1CNC(=O)[C@@H]([C@@H]2C[C@H](O)N=C(N)N2)NC(=O)/C(=C/NC(N)=O)NC(=O)[C@@H](CO)NC(=O)[C@@H](CO)NC1=O,-3%[25.6 µM],i,-2%[34.4 µM],-8%[25.6 µM],1%[25.6 µM],0%[34.4 µM]
COCCNC(=O)[C@H](C)/C=C(\c1cccnc1)C(NC(=O)OCc1ccccc1)c1ccc(C(=O)OC)cc1 (some centres not stated),5%,i,0%,0%,8%,0%
CCCCOn1c(C)c(C(=O)OCC)c2c3nonc3ccc21,?,i,1%,-3%,13µM*,-1%
CC1CCc2c(nc3ncnn3c2N2CCN(c3ccccc3)CC2)C1 (configuration not stated),?,i,1%,-8%,25µM*,0%
COc1ccccc1C(=O)Nc1cc(-c2nn3c(C)nnc3s2)ccc1C,9%,i,0%,-9%,2%,0%
Fc1ccc(-n2c(Cc3ccccc3)nnc2SCc2nc(-c3cccs3)no2)cc1,?,i,2%,-1%,25µM*,-2%
Cc1ccc(C)n1-c1ccc(-c2nnco2)cc1,2%,i,0%,-5%,4%,0%
Cc1nc2ncnn2c(N2CCN(C(c3ccccc3)c3ccccc3)CC2)c1C,?,?,11%,-7%,32µM*,0%
CN1CCN(c2ccccc2NC(=O)c2cc(Br)ccc2Cl)CC1,11%,i,-1%,-8%,-1%,1%
CSc1nnc2c3ccccc3n(CCc3ccccc3)c2n1,?,i,2%,-6%[11.4 µM],4µM*,0%
NC(=O)CCCCC(N)=O,1%,i,-1%,-3%,7%,0%
C=CCOC(=O)C(C(C)=O)C(NC(=O)OC)c1cccc(F)c1 (configuration not stated),25%[11.4 µM],.,-3%[15.4 µM],.,12%[11.4 µM],1%[15.4 µM]
O=C(O)C1=CC(=C(c2ccc(O)c(C(=O)O)c2)c2ccc(O)c(C(=O)O)c2)C=CC1=O,.,i,16µM*,0.079µM*,7%,6%
CC(=O)OCC1OC(c2ccc3c(c2)OCO3)C=CC1OC(C)=O (configuration not stated),0%[11.4 µM],.,2%[15.4 µM],.,14%[11.4 µM],1%[15.4 µM]
COc1ccc(S(=O)(=O)Nc2ccc3c(c2)OCO3)cc1C(=O)O,?,.,-1%,.,32µM*,2%
COc1ccc(Oc2ncc3nc(C)c(=O)n(Cc4ccc(F)cc4)c3n2)cc1,?,i,49%,-9%,16µM*,3%
Cc1nc2cnc(Oc3ccccc3)nc2n(C2CC2)c1=O,?,i,-1%,-11%,?,-1%
CC(C)CN1CCC2(CC1)CCN(C(=O)c1csnn1)CC2,0%,i,-4%,-8%,3%,-1%
Cc1ccc(C)c(NC(=O)NCc2ccc(Cl)cc2)c1,0%[11.4 µM],i,0%[15.4 µM],-8%[11.4 µM],12%[11.4 µM],0%[15.4 µM]

# Screening results from PubChem BioAssay.
